The structures appear in SMILES notation. Several values for one entry are separate records, joined by “and”; a condition that tells them apart may be missing. Equal entries are not always repeated. The panel holds about 83,000 compounds, 20% with a hit somewhere; the sample as a whole holds those more often.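 96-well plates, one dose, 48 hours. Percent growth reported; active if below 10.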 Activity calls are given as the source filed them.

For one test, the system named is NCI-H23 lung. Kind of test: NCI-60 one-dose screen, 48 h (100 = growth as untreated, 0 = no growth, -100 = all killed). The note with it: 10 µM. The method, then:
Growth inhibition of the NCI-H23 human Non-Small Cell Lung tumor cell line is measured as a screen for anti-cancer activity. Cells are grown in 96 well plates and exposed to the test compound for 48 hours. Compounds are tested at a single concentration, which is 10^-5 M for most compounds. The reported endpoint is percent growth (GI% or GIPRCNT), where numbers from 0 - 100% represent growth inhibition, and numbers from -100% - 0 represent cell death. For example, a value of 40 represents 60% growth inhibition. A value of 0 means no net growth occurred over the course of the experiment. A value of -40 indicates 40% of cells at the beginning of the experiment died by the end of the experiment. A value of -100 means all cells are dead at the end of the experiment.
NCI-60 Human Tumor Cell Lines Screen was performed using the standard one-dose NCI protocol, which is described in more detail at https://dtp.cancer.gov/discovery_development/nci-60/default.htm.
Compounds with GIPRCNT values below 10 were considered active. Activity score was based on GIPRCNT using the following formula: […]
Score is 0 for GIPRCNT values of 100 or above, 50 for GIPRCNT values of 0, and 100 for GIPRCNT values of -100.
Consider `O=C(Nc1cccc(Br)c1)Oc1cccc2cccnc12`, for which the growth is 106% (inactive). Turning to `O=C(Nc1c(Cl)cccc1Cl)Oc1cccc2cccnc12`, the growth was 36.5% (inactive).

Staying with this test, now noted: 10 µM unless noted.
Regarding `Cn1c2ccccc2c2nnc(N/N=C/c3ccccn3)nc21`, the growth is 19.3% (inactive). Take `O=C(Nc1ccccc1)Oc1c(Cl)c(Cl)c(Cl)c(Cl)c1Cl`: the growth is 93.8% (inactive) and 93.2% (inactive).

As to `COc1ccccc1OC(=O)Oc1ccccc1OC`, the growth is 101% (inactive) and 95.5% (inactive).

In the case of `Oc1ccc(/C=N/NC(=S)Nc2ccccc2)nc1`, the growth was 14.9% (inactive).

As for `CC(C)(C)CC(C)(C)c1ccc(OCCSC(=N)N)cc1`, the growth is 60.7% (inactive). With `COc1ccccc1/C=C\C(=O)c1ccccc1`, the growth is 79.8% (inactive).

With `O=C(CC1(O)C(=O)Nc2c(Cl)ccc(Cl)c21)c1ccc(Cl)cc1Cl` (stereo not given), the growth is 101% (inactive). For the compound `O=[N+]([O-])c1ccc2c(N=Nc3ccc4ccccc4c3O)c(O)cc(S(=O)(=O)O)c2c1`, the growth is 101% (inactive). As for `Nc1ncnc2c1ncn2C1OC(CO)C(O)C1O` (stereo not given), the growth is 111% (inactive) and 93.6% (inactive) and 103% (inactive). For `COc1ccc2nc3cc(Cl)ccc3c(NCCNc3c4ccc(Cl)cc4nc4ccc(OC)cc34)c2c1`, the growth is -73% (active). As for `COc1ccc(N=N/N=c2\sc3cc(OC)ccc3n2C)cc1`, the growth was 79.6% (inactive).

Take `N[C@H](C(=O)O)[C@@H]1CC(Cl)=NO1`: the growth is 22.8% [20 µM] (inactive). On the same count and under the same terms, then `C[n+]1c(/C=C/c2ccc([N+](=O)[O-])cc2)ccc2ccccc21`, with 90.4% (inactive); and `Cc1ccnc2c1ccc1c(C)ccnc12`, with 21.7% (inactive); and `CC1OC(OC2C(OC3CCC4(C)C(CCC5(C)C4CC=C4C6CC(C)(C)CCC6(CO)C(O)CC45C)C3(C)C)OC(C(=O)O)C(OC3OC(COC4OC(CO)C(O)C(O)C4O)C(O)C(O)C3O)C2O)C(O)C(O)C1O` (stereo not given), with -82.1% (active). On the same count and under the same terms, the result for `O=C1c2cccnc2-c2nccc3c2c1nc1cc(Br)ccc13` reads -78.4% (active) and -66.2% (active); that for `Oc1c(Cl)c2ccccc2c2ccccc12`, 103% (inactive). For the compound `CN(C)c1ccc(C(=C2C=CC(=[N+](C)C)C=C2)c2ccc(N(C)C)cc2)cc1` (tested in a mixture with another compound), the growth was -49% (active). As for `O=[N+]([O-])c1ccc(N=Nc2ccc(O)cc2O)cc1`, the growth is 55.1% (inactive). `NC(=S)N/N=C/c1ccc(Cl)s1`: the growth was 106% (inactive).

`Cc1ccc2nc(-[n+]3cc4ccccc4cc3C)ccc2c1`: the growth was 19.1% (inactive). On the same count and under the same terms, then `CCN(CC)CCOc1ccc(-c2nc3cc(Cl)ccc3s2)cc1`, with -53.6% (active).

As to `Nc1nc(N)c2nc(CNc3ccc(C(=O)NC(CCC(=O)O)C(=O)O)cc3)cnc2n1` (stereo not given), the growth is 24.8% (inactive) and 22.4% (inactive).

Consider `N#CSCc1ccc(Cl)c(CSC#N)c1`, for which the growth is 40.4% (inactive). Regarding `Oc1c(Br)cc(Cl)cc1C(c1cc(Cl)cc(Br)c1O)C(Cl)(Cl)Cl`, the growth was 5.88% (active).

Regarding `CCOC(=O)/C=C/c1ccc([N+](=O)[O-])o1`, the growth is 73.7% (inactive). For `O=C(O)c1ccc2c3c(ncnc13)-c1ccccc1C2=O`, the growth is -76.7% (active).

Consider `COC(=O)[C@@]12OC[C@]34[C@H]([C@@H](O)[C@@H]1O)[C@@]1(C)[C@H](O)C(=O)C=C(C)[C@@H]1C[C@H]3OC(=O)C(OC(C)=O)[C@@H]24` (stereo not given in full), for which the growth was -48.7% (active).

For `Oc1c(Br)c(Br)c(O)c(Br)c1Br`, the growth was 92.5% (inactive). Consider `COc1cc(/C=C(/C)C[N+](=O)[O-])ccc1O`, for which the growth was 98.3% (inactive). For the compound `Cc1cc(C(C)(CC(C)C)c2ccc(O)c(C)c2)ccc1O`, the growth was 108% (inactive).

Turning to `COC(=O)Nc1nc2ccc(C(=O)c3ccccc3)cc2[nH]1`, the growth is 33.8% (inactive) and 19.3% (inactive) and 32.4% (inactive).

For `N#CSCc1ccc(CSC#N)c(Cl)c1`, the growth was 85.1% (inactive). The same measure, in the same setting: the result for `O=C(/C=C/C=C/c1ccccc1)c1ccco1` reads 92.2% (inactive); that for `CN(Cc1cnc2nc(N)nc(N)c2n1)c1ccc(C(=O)NC(CCC(=O)O)C(=O)O)cc1` (stereo not given), 23.4% (inactive). Same read-out and setting: then `CC(=Nc1ccc(N(C)C)cc1)c1ccccc1`, with 66.4% (inactive).

The test is the same for the next values; noted with them: 100 µM.
For the compound `O=C(Nc1cccc(Br)c1)Oc1cccc2cccnc12`, the growth is -21% (active). In the case of `O=C(Nc1c(Cl)cccc1Cl)Oc1cccc2cccnc12`, the growth was 20.2% (inactive).
